PriA SSB inh = inhibitors of Klebsiella pneumoniae PriA binding to SSB C-terminal tail; AlphaScreen SSBct-PriA binding, biotinylated peptide; inhibition, % at 33 µM; 430,000 compounds, 0.6% hits; in the data active = inhibition mostly above about 37%, no sharp cut-off; inactive = mostly below about 20%
BoNT-A LC inh2 = BoNT A light chain protease inhibition | 360,000 compounds, 0.17% hits | multiplex microsphere protease substrate cleavage, flow cytometry | AID 588499 | inhibition, % at 10 µM
MazEF act = increases E. coli MazEF RNase cleavage of RNA | FAM/BHQ RNA-DNA oligo cleavage fluorescence, 5 h | activation, % at 20 µM | 350,000 compounds, 0.32% hits; in the data active = activation above about 50%
Anthrax LF prot = inhibitors of Bacillus anthracis lethal factor protease | multiplex microsphere protease cleavage assay, LF | inhibition, % at 10 µM | P15917 | 360,000 compounds, 0.12% hits
Autofluor counter = compound fluorescence in toxin protease inhibitor counterscreen; compound autofluorescence counterscreen, microsphere flow cytometry; stronger effect = higher value; fluorescence intensity (no concentration beside the values); 360,000 compounds, 3.1% hits; AID 624483; in the data active = fluorescence intensity above about 16000; inconclusive = no clear call, values can overlap the other calls
BoNT-F LC inh = blocks Botulinum neurotoxin F light chain protease; Multiplex microsphere protease cleavage assay, flow cytometry; inhibition, % at 10 µM; 360,000 compounds, 0.22% hits; in the data active = inhibition above about 35%, passing the limit was not always enough; inconclusive = no clear call, values can overlap the other calls
Of the large screens only hits and unclear results are named; the others gave an inactive call. Hits are enriched below; roughly 3.3% of the tested compounds scored in any of these assays. Cut-off read from the data, not from the text of the source, unless noted: active = inhibition above about 30%; inconclusive = no clear call, values can overlap the other calls; inactive = below that.

O=C(Nc1ccccc1)N1CCN(c2nc3ccccc3s2)CC1	Autofluor counter 21122
Cc1cccc(C)c1OCc1nnc(SCC(=O)NCCc2ccccc2)o1	BoNT-A LC inh2 inconclusive, Autofluor counter 23122
N=c1n(CC(=O)c2ccc(Br)cc2)c2ccccc2n1Cc1ccccc1	none
O=C(CSC1=Nc2cccnc2Nc2ccccc21)Nc1ccc(OC(F)(F)F)cc1	none (no result: BoNT-A LC inh2, MazEF act, Anthrax LF prot, Autofluor counter, BoNT-F LC inh)
CCOC(=O)c1c(NC(NC(=O)C(C)C)C(Cl)(Cl)Cl)sc2c1CCC2 (centres undefined)	BoNT-F LC inh 47.0
COc1ccc(N=Nc2cc(C)c(O)c(CN3CCCCC3)c2)cc1	PriA SSB inh 54 (no result: BoNT-A LC inh2, Anthrax LF prot, Autofluor counter, BoNT-F LC inh)
CC1CN(c2ccc([N+](=O)[O-])c3cccnc23)CC(C)N1 (centres undefined)	PriA SSB inh 38 (no result: BoNT-A LC inh2, Anthrax LF prot, Autofluor counter, BoNT-F LC inh)
CC(=O)C1C(c2ccc3ncccc3c2)NC(=O)NC1(O)C(F)(F)F (centres undefined)	Autofluor counter 22750
Cn1nc(CNC(=O)c2c(F)cccc2Cl)cc1-c1ccccn1	none (no result: BoNT-A LC inh2, MazEF act, Anthrax LF prot, Autofluor counter, BoNT-F LC inh)
CCOc1ccc(NC(=O)CSc2nnc(C3CC3)n2N)cc1	Autofluor counter 23438
Cc1ccc2nc(NCc3ccco3)c(C=NCc3ccco3)c(=O)n2c1	none
CCOc1ccc(-c2nnc(SCC(=O)Nc3ccc4c(c3)c3ccccc3n4CC)n2N)cc1	Autofluor counter 16867
Fc1ccc(-c2ccnc3nc(-n4cccc4)nn23)cc1	none
O=C(C=CNNC(=O)c1ccccc1)c1ccc([N+](=O)[O-])cc1	none (no result: BoNT-A LC inh2, MazEF act, Anthrax LF prot, Autofluor counter, BoNT-F LC inh)
CSc1ccc(NC(=O)c2ccc(S(=O)(=O)N3CCOCC3)cc2)nn1	none (no result: BoNT-A LC inh2, MazEF act, Anthrax LF prot, Autofluor counter, BoNT-F LC inh)
COc1ccc(Nc2c([N+](=O)[O-])ccc3c2=NC2(CCCCC2)N=3)cc1	PriA SSB inh 75.9
Cn1c(-c2ccc3c(c2)OCO3)cnc1N	Autofluor counter 19330
C=CCn1c(=S)[nH]c2sc(C)c(-c3ccc(F)cc3)c2c1=O	none (no result: BoNT-A LC inh2, MazEF act, Anthrax LF prot, Autofluor counter, BoNT-F LC inh)
OCCN(Cc1ccccc1)Cc1ccccc1F	none
O=C(NCCn1ccc(C(F)(F)F)n1)c1ccc(Cl)s1	none (no result: BoNT-A LC inh2, MazEF act, Anthrax LF prot, Autofluor counter, BoNT-F LC inh)
Cc1ccccc1-n1ncc2c([N+](=O)[O-])cc([N+](=O)[O-])cc21	PriA SSB inh 64
COc1ccccc1CC(=O)Nc1cc(Cl)ccc1O	BoNT-A LC inh2 inconclusive, Autofluor counter 18515
CC(C)CNC(=O)C(=O)NNC(=O)C1CCCCC1	Autofluor counter 21511
O=C(/C=C/c1ccc(Cl)cc1)NCCSc1ccccc1	BoNT-A LC inh2 inconclusive, Autofluor counter 19211
Cc1c(Cl)cccc1N=c1c([N+](=O)[O-])nn(-c2ccccc2)n1O	none
COc1cc(OC)c2c(-c3ccccc3)cc(=O)oc2c1C(CCN1CCCCC1)c1ccc(N(C)C)cc1 (centres undefined)	PriA SSB inh 74
O=C1C(=O)N(CC2CCCO2)C(c2ccccc2[N+](=O)[O-])C1=C(O)c1ccccc1 (centres undefined)	none (no result: BoNT-A LC inh2, MazEF act, Anthrax LF prot, Autofluor counter, BoNT-F LC inh)
Cc1c(N2C(=O)/C(=C\c3ccc(N(C)C)cc3)N(C)C2=S)c(=O)n(-c2ccccc2)n1C	MazEF act 130.6
O=C(NCCN1CCN(C(=O)c2cc(-c3cccs3)[nH]n2)CC1)c1ccc2c(c1)OCO2	none (no result: BoNT-A LC inh2, MazEF act, Anthrax LF prot, Autofluor counter, BoNT-F LC inh)
Cc1ccc2[nH]c(=O)c(C(c3nnnn3Cc3ccccc3)N3CCc4ccccc43)cc2c1 (centres undefined)	none
CCc1cc(C(=O)NNC(=S)Nc2cccc(C)c2)cs1	Autofluor counter 21356
COc1ccc(-n2nc([N+](=O)[O-])c(=NCCc3cccc(C)c3)n2O)cc1	none
Oc1[nH]c2ccccc2c1N=Nc1ccccc1	MazEF act 158
COc1ccc(NC(=O)Nc2ccc(F)cc2)c(C)c1	none
COc1ccc(C2CC(C(F)(F)F)n3nc(C(N)=O)c(Cl)c3N2)cc1OC (centres undefined)	Autofluor counter 20210
Cc1cc(C)n(CCN2CCN(C(=O)c3cc4ccccc4o3)CC2)n1	none (no result: BoNT-A LC inh2, MazEF act, Anthrax LF prot, Autofluor counter, BoNT-F LC inh)
CC1CCCN(C(=O)c2ccc3c(c2NCCO)C(=O)c2ccccc2C3=O)C1 (centres undefined)	PriA SSB inh 64
CN=C1SC(CC(=O)Nc2cc(Cl)ccc2Cl)C(=O)N1C (centres undefined)	Autofluor counter 21833
CCOC(=O)c1sc(NC(=O)CSc2ncnc3ccccc23)c(C(=O)OCC)c1C	none (no result: BoNT-A LC inh2, MazEF act, Anthrax LF prot, Autofluor counter, BoNT-F LC inh)
COc1ccc(-c2nnc(SCC(=O)NCCc3ccccc3)o2)cc1	none
CCS(=O)(=O)N1Cc2ccccc2CC1C(=O)N1CCN(c2cccc(C)c2C)CC1 (centres undefined)	Autofluor counter 23317

Bioassay records as filed in PubChem BioAssay.
